For 61 compounds, Inhibition results are on record in ChEMBL document CHEMBL1157539, “Thousands of chemical starting points for antimalarial lead identification” (Nature, 2010).

Common to all, as to format: functional
Assay [1] relates to Plasmodium falciparum. Description: GSK_TCMDC: Inhibition of Plasmodium falciparum 3D7 in whole red blood cells, using parasite LDH activity as an index of growth. Test compounds present at 2uM.
Assay [2] deals with Plasmodium falciparum. Description: GSK_TCMDC: Inhibition of Plasmodium falciparum Dd2 in whole red blood cells, using parasite LDH activity as an index of growth. Test compounds present at 2uM.
Assay [3] deals with HepG2. Description: GSK_TCMDC: Percent inhibition of human HepG2 cell line. Test compounds present at 10uM.

Regarding `O=C(O)C(F)(F)F.OCC1CCCCN1Cc1cccc(-c2cccc(-c3nc4ccccc4[nH]3)c2)c1` (stereo not drawn), the figures for the Inhibition in assay [1], in assay [2] and in assay [3] were 95%, 4% and 24%, respectively.
As for `Cc1cccc2nc(-c3ccc(-c4cccc(CNCc5cnn(-c6ccccc6)n5)c4)s3)[nH]c12.O=C(O)C(F)(F)F`, the Inhibition in assay [1] turned out to be 98%; in assay [2] it was 58%; in assay [3], 40%.
`CCOC(=O)C(NC(=O)c1ccc([N+](=O)[O-])o1)C(C)C` (stereo not drawn): the Inhibition in assay [1] turned out to be 87%; in assay [2] it was 8%; in assay [3], 0%.
Turning to `CCc1c(CCNCCCCCCNCCc2ccc(OC)c(OC)c2C)ccc(OC)c1OC.Cl`, the Inhibition in assay [1] is 98%; in assay [2] it was 1%; in assay [3] it was 16%.
In the case of `O=C(/C=C/c1ccc(C(F)(F)F)cc1)NCCCCCN1CCC(c2c[nH]c3ccccc23)CC1`, the Inhibition is on record as 100% in assay [1], 22% in assay [2] and 96% in assay [3].
Regarding `CCCC(C)Nc1nc(C)cc(N[C@@H](CC(C)C)C(=O)NCCc2ccccc2)n1.O=C(O)C(F)(F)F` (stereo partly drawn), the Inhibition is given as 96% in assay [1], 51% in assay [2] and 9% in assay [3].
`O=C(Nc1cccc(-c2csc(-c3nc4ccccc4[nH]3)c2)c1)c1ccncc1`: the Inhibition in assay [1] is listed as 100%; in assay [2], 61%; in assay [3] it was 64%.
`CC1CC(NCCCNc2cc(=O)c3ccccc3[nH]2)c2cc(Cl)c(Cl)c(Cl)c21` (stereo not drawn): the Inhibition in assay [1] is on record as 100%; in assay [2], 69%; in assay [3], 0%.
In the same order, the values of `COc1ccc(CCNCCCCCCNCCc2ccc(Cl)c3ccccc23)cc1OC.Cl` are 100%, 28% and 100%.
On to `COc1ccc(CN(C)CCCOc2ccc(NC(=O)C=Cc3ccc(C(C)(C)C)cc3)cc2)cc1OC`, for which the Inhibition came out at 100% in assay [1], 87% in assay [2] and 14% in assay [3].
On to `COc1cc2nc(NCCCO)nc(Nc3ccc(Oc4ccccc4)cc3)c2cc1OC`, for which the Inhibition in assay [1] is on record as 100%; in assay [2], 100%; in assay [3] it was 24%.
`CCCCN(C)CC#Cc1ccc(-c2ccc3[nH]c(C)c(Br)c(=O)c3c2)cn1`: the results for the Inhibition in assay [1], in assay [2] and in assay [3] were 98%, 93% and 3%, respectively.
With `Cc1nnc2c(NC(=O)NC3CCCC3)cc3ccc(-c4cccc(CN(C)C)c4)cc3n12`, the results for the Inhibition in assay [1], in assay [2] and in assay [3] were 90%, 25% and 42%, respectively.
For the compound `O=C(O)C(F)(F)F.c1ccc(CCNCc2ccc(-c3cccc(-c4nc5ccccc5[nH]4)c3)cc2)nc1`, the Inhibition in assay [1] is given as 100%; in assay [2], 87%; in assay [3] it was 36%.
With `Cc1ccc(NC(=O)N2CCC(n3c(-c4ccccc4)nc4cccnc43)CC2)cc1F`, the results for the Inhibition in assay [1], in assay [2] and in assay [3] were 96%, 85% and 23%, respectively.
`COc1cc(NC(=O)Nc2ccc(Br)cc2C(=O)Nc2ccc(Br)cc2)cc(OC)c1OC`: the figures for the Inhibition in assay [1], in assay [2] and in assay [3] were 99%, 98% and 0%, respectively.
Consider `CCCCN(C(=O)c1ccccc1Cl)c1nnc(-c2ccccc2C)s1`, for which the Inhibition came out at 90% in assay [1], 86% in assay [2] and 12% in assay [3].
Take `CC(CN1CCN(C)CC1)C(=O)Nc1ccc(-c2cccc(-c3nc4cc(C(F)(F)F)ccc4[nH]3)c2)cc1` (stereo not drawn): the Inhibition in assay [1] was 99%; in assay [2] it was 96%; in assay [3], 16%.
In the case of `COc1ccc(Nc2cc(C)nc(NCc3ccc4c(c3)OCO4)n2)cc1`, the Inhibition in assay [1] is 99%; in assay [2], 78%; in assay [3] it was 26%.
Regarding `NCc1ccc(-c2ccccc2CNC2CCN(Cc3ccccc3)CC2)cc1.O=C(O)C(F)(F)F`, the Inhibition in assay [1] is reported as 94%; in assay [2] it was 3%; in assay [3], 20%.
As to `CC(C)[C@H](NC(=O)c1ccc(O)c(-c2cccc(C(F)(F)F)c2)c1)C(=O)NCCN1CCCCC1`, the Inhibition in assay [1] is 99%; in assay [2] it was 29%; in assay [3] it was 3%.
The corresponding values for `Cc1cccc2nc(-c3ccc(-c4ccc(CNCC(C)C)cc4)cc3)[nH]c12.O=C(O)C(F)(F)F` are 100%, 90% and 14%.
In the same order, the values of `CC(Oc1ccc(Cl)cc1Cl)c1nc(-c2ccc(NC(=O)c3ccco3)cc2)no1` (stereo not drawn) are 92%, 82% and 7%.
`Cc1cc(=NN=Cc2ccccn2)c2cc(C(F)(F)F)ccc2[nH]1`: the Inhibition worked out at 100% in assay [1], 100% in assay [2] and 0% in assay [3].
Turning to `Br.CCC1N=C(N)N=C(N)N1OCCCOc1c(Cl)cc(Cl)cc1Cl` (stereo not drawn), the Inhibition in assay [1] is reported as 95%; in assay [2], 96%; in assay [3], 67%.
As for `CCCc1cc(=O)[nH]c(-n2nc(C)cc2NC(=O)CC(c2ccccc2)c2ccccc2)n1`, the Inhibition in assay [1] was found to be 97%; in assay [2], 88%; in assay [3], 39%.
In the case of `Cc1[nH]c(C)c(-c2cc3ccccc3o2)c(=O)c1Cl`, the Inhibition in assay [1] stood at 92%; in assay [2], 13%; in assay [3], 1%.
As to `CNC(=O)c1cc(S(=O)(=O)Nc2ccc(OC)cc2)cs1`, the Inhibition worked out at 95% in assay [1], 48% in assay [2] and 11% in assay [3].
For the compound `CC(CN(C)C)C(=O)Nc1cccc(-c2ccc(-c3nc4cc(F)ccc4[nH]3)cc2)c1` (stereo not drawn), the Inhibition came to 100% in assay [1], 100% in assay [2] and 11% in assay [3].
On to `O=C(/C=C/c1ccc([N+](=O)[O-])cc1)N1CCC(NS(=O)(=O)c2cccc(C(F)(F)F)c2)CC1`, for which the results for the Inhibition in assay [1], in assay [2] and in assay [3] were 94%, 8% and 0%, respectively.
With `Cc1sc(CNCCCNc2cc(=O)c3ccccc3[nH]2)cc1Br`, the values for the Inhibition in assay [1], in assay [2] and in assay [3] were 100%, 83% and 12%, respectively.
As for `CC(C)Oc1ccc2c(c1)OC(c1ccccc1)(C(F)(F)F)NC2=O` (stereo not drawn), the Inhibition in assay [1] was 100%; in assay [2], 98%; in assay [3], 0%.
For the compound `CN1CCC(C(=O)N(Cc2ccc(-c3ccc(CNCCc4ccc(S(C)(=O)=O)cc4)cn3)cc2)C2Cc3ccccc3C2)CC1.O=C(O)C(F)(F)F`, the values for the Inhibition in assay [1], in assay [2] and in assay [3] were 98%, 49% and 21%, respectively.
On to `CC(O)C1CCCCN1C(=O)c1cccc(-c2ccc(-c3nc4cc(F)ccc4[nH]3)cc2)c1` (stereo not drawn), for which the Inhibition turned out to be 100% in assay [1], 99% in assay [2] and 46% in assay [3].
Regarding `Oc1c(C(Nc2nc3ccccc3s2)c2ccc(OC(F)F)cc2)ccc2cccnc12` (stereo not drawn), the Inhibition is 92% in assay [1], 85% in assay [2] and 62% in assay [3].
Consider `Cc1cc(C(=O)OCC(N)=O)c(C)n1-c1ccc(F)cc1`, for which the Inhibition is recorded as 97% in assay [1], 96% in assay [2] and 0% in assay [3].
Turning to `Cc1cc(NC(=O)c2ccco2)ccc1OC1CCN(Cc2ccc(F)cc2)C1.O=C(O)C(F)(F)F` (stereo not drawn), the results for the Inhibition in assay [1], in assay [2] and in assay [3] were 96%, 92% and 5%, respectively.
The corresponding values for `O=C(C=Cc1ccc(Cl)c(Cl)c1)NC1CCN(CCc2ccccc2)CC1.O=C(O)C(F)(F)F` are 97%, 13% and 6%.
Consider `CC1(C)N=C(N)N=C(N)N1OCCCc1ccccc1.Cl`, for which the Inhibition in assay [1] worked out at 96%; in assay [2] it was 94%; in assay [3], 64%.
For the compound `CS(=O)(=O)NCCCNCc1cccc(-c2ccc(-c3nc4cc(C(F)(F)F)ccc4[nH]3)cc2)c1.O=C(O)C(F)(F)F`, the Inhibition in assay [1] was found to be 100%; in assay [2], 85%; in assay [3] it was 17%.
`COc1cc2c(cc1C=CC(=O)N1CCN(Cc3nc(O)c4c(C)c(C)sc4n3)CC1)OC(C)C2` (stereo not drawn): the Inhibition in assay [1] turned out to be 82%; in assay [2], 87%; in assay [3] it was 0%.
In the case of `CN1Cc2cc(NC(=O)/C=C/c3ccccc3Cl)ccc2C(C)(C)C1.Cl`, the Inhibition in assay [1] came out at 99%; in assay [2], 96%; in assay [3], 12%.
In the same order, the values of `FC(F)(F)c1ccc2[nH]ccc(=NN=Cc3cccc(Cl)c3)c2c1` are 97%, 2% and 0%.
On to `CCN(CC)CCCNc1ncc2c(-c3ccc(NC(=O)Nc4cc(C(F)(F)F)ccc4F)cc3)nn(C)c2n1.O=C(O)C(F)(F)F`, for which the figures for the Inhibition in assay [1], in assay [2] and in assay [3] were 99%, 74% and 81%, respectively.
The corresponding values for `Cc1cc(O)c(CN(C)Cc2ccc3c(c2)OCCO3)cc1C(C)C` are 98%, 47% and 10%.
In the case of `N=C(/N=C(/NCCCCCCN/C(=N/C(=N)NCc1ccc(Cl)c(Cl)c1)N1CCCCC1)N1CCCCC1)NCc1ccc(Cl)c(Cl)c1`, the Inhibition in assay [1] worked out at 100%; in assay [2], 99%; in assay [3], 6%.
With `COc1cccc(CNC(=O)c2ccnc(-c3ccc(CNCCOc4ccccc4)cc3)c2)c1.O=C(O)C(F)(F)F`, the Inhibition turned out to be 83% in assay [1], 10% in assay [2] and 23% in assay [3].
As to `CC(C)[C@@H](NC(=O)NC1CCC(CCN2C3CCC2CC(OC(=O)C(CO)c2ccccc2)C3)CC1)C(O)(c1ccccc1)c1ccccc1` (stereo partly drawn), the Inhibition in assay [1] is 96%; in assay [2], 56%; in assay [3] it was 19%.
Take `CC(C)CN1C(=O)c2ccc(C(=O)Nc3nccs3)cc2C1=O`: the Inhibition is recorded as 89% in assay [1], 0% in assay [2] and 3% in assay [3].
Take `Nc1c(Cl)cc(C(O)CNCCCCCOCCc2ccc3ccccc3n2)cc1Cl.O=C(O)/C=C/C(=O)O` (stereo not drawn): the Inhibition is 98% in assay [1], 97% in assay [2] and 9% in assay [3].
In the case of `O=C(c1ccc(-c2ccccn2)s1)N1CCc2cc3nccc(N4CCN5CCC[C@H]5C4)c3cc21`, the Inhibition in assay [1] was determined as 96%; in assay [2], 49%; in assay [3], 0%.
As for `CCC[C@@H]([C@@H](CC1CCCCC1)C(=O)N[C@H](C(=O)Nc1nccs1)C(C)(C)SCCNC(=O)OCC)N(O)C=O`, the Inhibition is reported as 99% in assay [1], 98% in assay [2] and 45% in assay [3].
Take `FC(F)(F)c1ccc2[nH]c(-c3ccc(-c4ccc(CN5CCN(c6cnccn6)CC5)cc4)s3)nc2c1.O=C(O)C(F)(F)F`: the Inhibition in assay [1] was 100%; in assay [2], 99%; in assay [3], 23%.
Regarding `COc1ccc(Oc2ccc(Nc3ccnc4ccc(C(F)(F)F)cc34)cc2)cc1OC.Cl`, the Inhibition in assay [1] amounted to 90%; in assay [2], 17%; in assay [3], 0%.
The corresponding values for `CCOc1cc(C(=O)NC2CC(C)(C)N(C)C(C)(C)C2)ccc1-c1nc2cc(Cl)c(Cl)cc2[nH]1` are 100%, 49% and 64%.
Consider `Cc1cc(NS(=O)(=O)c2cccc(C(C)N3CCC(N4CCCC4)CC3)c2)ccc1C(C)C` (stereo not drawn), for which the Inhibition in assay [1] was 100%; in assay [2] it was 53%; in assay [3], 30%.
Consider `CN(C)c1ccc(-c2ccc(C(=O)NC3CCN(Cc4ccc5c(c4)OCCO5)CC3)s2)cc1.O=C(O)C(F)(F)F`, for which the Inhibition is given as 100% in assay [1], 73% in assay [2] and 36% in assay [3].
With `CCOC(=O)c1ccc(NC(=O)Nc2cccc(-c3cccc(-c4nc5ccccc5[nH]4)c3)c2)cc1`, the Inhibition in assay [1] amounted to 100%; in assay [2], 99%; in assay [3], 76%.
Take `O=C(CSc1nc(-c2ccccc2Cl)ns1)Nc1ccc2c(c1)OCO2`: the values for the Inhibition in assay [1], in assay [2] and in assay [3] were 93%, 77% and 0%, respectively.
On to `COc1ccc(-c2cc(-c3nc4cc(C(=O)N5CCOCC5)ccc4[nH]3)c(=O)n(C)c2)cc1OC.O=C(O)C(F)(F)F`, for which the Inhibition in assay [1] worked out at 93%; in assay [2], 95%; in assay [3], 6%.
`COc1ccc2nccc([C@@H](O)CN3CCC(NC(=O)C(c4cc5ccccc5o4)N4CCN(C(c5ccccc5)c5ccccc5)CC4)CC3)c2c1` (stereo partly drawn): the Inhibition in assay [1] came to 100%; in assay [2], 100%; in assay [3], 18%.

As usually defined, the Inhibition is the share of the control response that was lost under treatment. Lower therefore signals little suppression.
